From PubChem BioAssay (NCI) come the findings set out here.

What all share (experiment): NCI-60 one-dose screen, 48 h (100 = growth as untreated, 0 = no growth, -100 = all killed)
Conditions in all cases: 10 µM unless noted

In experiment [1] the test system is HCT-15 colon.
In experiment [2] the test system is HT29 colon.
The test system of experiment [3] is SNB-75 CNS.
Experiment [4] relates to SNB-19 CNS.
Experiment [5] deals with U251 CNS.
Experiment [6] concerns PC-3 prostate.
The subject of experiment [7] is SK-MEL-5 melanoma.
Experiment [8] deals with UACC-62 melanoma.
Experiment [9] relates to LOX IMVI melanoma.
Experiment [10] deals with SK-MEL-28 melanoma.
In experiment [11] the test system is SK-MEL-2 melanoma.
Experiment [12] has as its system EKVX NSCLC.
The test system of experiment [13] is SN12C renal.
The test system of experiment [14] is UO-31 renal.
Experiment [15] relates to TK-10 renal.
Experiment [16] relates to ACHN renal.
Experiment [17] deals with CAKI-1 renal.
Experiment [18] deals with A498 renal.
Experiment [19] relates to HL-60(TB) leukemia.
The subject of experiment [20] is CCRF-CEM leukemia.

Where “and” joins values, the source holds several entries; their conditions need not be identical. Identical values can stand only once. Compounds without any hit were thinned out: in the full panel of roughly 83,000, 20% have a hit.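 In brief: 96-well plates, 48 h treatment, single concentration, percent growth endpoint.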 Unmarked numbers belong to inactive results. Calls of active or inactive are those of the source. How the source made its calls: active means growth percent below 10; inactive means the rest.

As to `Cc1nnc([S-])o1.[Au+].c1ccc([PH+](c2ccccc2)c2ccccc2)cc1`, the growth in experiment [1] is 8.98% (active); in experiment [2], 61.1%; in [3] it was 29.3%; in experiment [4], 29.2%; in [5] it was 10.1%; in experiment [6], 57.7%. In addition, the growth was 26.7% in [7]; 21.3% in [8]; 13.2% in experiment [9]; 32.8% in experiment [10]; 47.9% in experiment [11]; 87.3% in [12]. For the same molecule, the growth in experiment [13] is 40.8%; in experiment [14] it was 55.1%; in experiment [15], 102%; in experiment [16], 0.817% (active); in experiment [17], 41.6%; in experiment [18] it was 90.5%. For the same molecule, the growth in experiment [19] is 6.51% (active); in experiment [20] it was 11.1%.

Consider `CC1(C)C2CCC1(CS(=O)(=O)O)C(=O)C2` (centres undefined), for which the growth in experiment [1] was 91.7% and 104%; in experiment [2], 98.2% and 108%; in experiment [3], 95% and 82.9%; in experiment [4] it was 101% and 109%; in experiment [5] it was 90.8% and 101%; in experiment [6], 94.6% and 94.5%. Besides, the growth in experiment [7] was 105% and 115%; in experiment [8], 88.3% and 93.2%; in experiment [9] it was 77.1% and 100%; in experiment [10], 109% and 126%; in experiment [11], 107% and 106%; in [12], 101% and 94.6%. Besides, the growth in experiment [13] was 87.1% and 111%; in experiment [14], 86% and 110%; in experiment [15] it was 96% and 87.3%; in [16], 95.9% and 105%; in experiment [17], 97.5% and 84.5%; in experiment [18], 84.3% and 96.9%. Also, the growth in [19] is 104% and 80.1%; in [20], 96.1% and 103%.

For `CCOC(=O)P(=O)(OCC)OCC`, the growth in [1] was 101%; in experiment [2] it was 102%; in experiment [3] it was 115%; in experiment [4] it was 97.9%; in [5], 109%; in experiment [6] it was 92.5%. Further, the growth was 107% in [7]; 96.9% in [8]; 91.6% in experiment [9]; 106% in experiment [10]; 113% in experiment [11]; 124% in experiment [12]. Also, the growth in experiment [13] was 101%; in [14], 92.3%; in experiment [15] it was 107%; in [16], 105%; in experiment [17], 119%; in experiment [18], 102%. Further, the growth in [19] is 113%; in experiment [20] it was 118%.

Regarding `O=C(Cc1ccccc1)NC(O)C(Cl)(Cl)Cl` (centres undefined), the growth in [1] was 118%; in experiment [2] it was 99.3%; in [3], 86.1%; in experiment [4] it was 95%; in [5], 99.9%; in [6] it was 106%. Also, the growth in experiment [7] is 105%; in [8], 97.9%; in [9], 101%; in experiment [10], 110%; in experiment [11], 105%; in experiment [12] it was 124%. Further, the growth in experiment [13] was 99.3%; in [14], 93.8%; in [15], 99.8%; in experiment [16] it was 120%; in experiment [17] it was 108%; in [18], 104%. The growth in [19] was 101%; in [20], 106%.

`ClC1OC(Cl)(Cl)C(Cl)(Cl)OC1(Cl)Cl` (centres undefined): the growth in [1] was 106%; in [2], 103%; in [3] it was 88.3%; in [4], 112%; in experiment [5], 103%; in experiment [6], 104%. Moreover, the growth was 100% in [7]; 104% in experiment [8]; 108% in [9]; 106% in experiment [10]; 113% in [11]; 100% in experiment [12]. Besides, the growth in [13] was 95.1%; in experiment [14], 81.4%; in experiment [15] it was 107%; in experiment [16], 99.7%; in experiment [17] it was 99%; in [18], 131%. Further, the growth in [19] is 125%.

Consider `CN1C2CCC1[C@@H](COC(=O)c1ccccc1)[C@@H](O)C2` (some centres undefined), for which the growth in experiment [1] was 111%; in [2], 91.3%; in experiment [3], 83.5%; in experiment [4], 102%; in [5], 103%; in experiment [6], 99.7%. Also, the growth in experiment [7] is 112%; in [8], 96%; in [9], 103%; in experiment [10] it was 128%; in experiment [11], 104%; in experiment [12], 104%. Further, the growth in experiment [13] is 105%; in experiment [14] it was 91.8%; in experiment [15] it was 131%; in [16], 105%; in experiment [17], 122%; in experiment [18], 144%. For the same molecule, the growth in [19] is 81.7%; in experiment [20], 94.3%.

With `CO[C@H]1[C@H](O[C@@H]2C[C@@H]3C/C=C/C(=O)O[C@@H](CO)C[C@H](O)[C@@H]4C[C@H](C)[C@H](C/C=C\C=C\[C@H](C)C[C@H](C2)O3)O4)O[C@@H](C)[C@H](O)[C@H]1O`, the growth in [1] is 47.4%; in [2], 66.1%; in experiment [3], 56.7%; in [4] it was 52.2%; in experiment [5] it was 40.3%; in experiment [6], 35%. For the same molecule, the growth in experiment [7] is 19.2%; in experiment [8], 61.8%; in [9] it was 59.7%; in experiment [10], 76.1%; in [11] it was 68.8%; in experiment [12] it was 28.7%. Besides, the growth in experiment [13] was 62.6%; in experiment [14], 33.3%; in [15] it was 32.2%; in [16], 66.4%; in experiment [17] it was 61.6%; in [18] it was 60.6%. For the same molecule, the growth is 33.2% in experiment [19] and 58.7% in experiment [20].
